# Source: PubChem BioAssay (NCI)
# The panel holds about 83,000 compounds, 20% with a hit somewhere; the sample as a whole holds those more often.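 Negative percent growth values reflect cell death: -40 means 40% of the cells present at the start died, and -100 means all died.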 Unmarked numbers belong to inactive results. The source made the active and inactive calls. How the source made its calls: active means growth percent below 10; inactive means the rest.
# Experiments:
# Assay in all cases: NCI-60 one-dose screen, 48 h (100 = growth as untreated, 0 = no growth, -100 = all killed)
# Conditions in all cases: 10 µM unless noted
# [1] = tested on: NCI-H23 lung
# [2] = tested on: NCI-H226 lung
# [3] = tested on: NCI-H322M lung
# [4] = tested on: HOP-62 NSCLC
# [5] = tested on: NCI-H460 lung
# [6] = tested on: HOP-92 NSCLC
# [7] = tested on: NCI-H522 lung
# [8] = tested on: A549/ATCC NSCLC
# [9] = tested on: 786-0 renal
# [10] = tested on: COLO 205 colon
Structure (SMILES),growth [1],growth [2] [%],growth [3] [%],growth [4] [%],growth [5],growth [6],growth [7] [%],growth [8] [%],growth [9],growth [10] [%]
N#C/C(=C\c1ccc2c(c1)OCO2)c1ccccc1,84%,90.9,95.1,67.3,68.3%,64.5%,52,71.9,95.5%,66.5
Clc1ncnc2nc[nH]c12,94.4%,96.3,104,83.7,103%,68.8%,70.5,101,101%,101
CC(=O)OCC1CCC(COC(C)=O)CC1 (stereo not given),95.5%,105,96.6,90.8,110%,125%,67.4,79.7,95.3%,120
CC(C)(C)NCCC(O)c1cc(C(F)(F)F)nc2c(C(F)(F)F)cccc12 (stereo not given),95.5%,75.2,76.2,68.3,44.4%,40.2%,76.2,57.5,80.3%,97.7
COc1cc(OC)c(NC(=O)C(Sc2nc(C)cc(C)c2C#N)c2ccccc2)cc1Cl (stereo not given),96.6%,102,106,65.5,110%,80.9%,82.1,92.6,73.6%,104
Nc1cc2c(cc1Cl)C(=O)c1ccccc1C2=O,0.869% (active),12.7,30.2,26.8,0.87% (active),-1.69% (active),65,27.2,-19% (active),76.2
